About 3,300 (1.5%) of roughly 220,000 compounds were called active.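 Rule for the calls: active = compounds that cut the protein-peptide binding signal by more than 50% relative to plate controls in a single-dose test; inactive = the rest.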 The list comes from a sample in which actives are over-represented; it also holds similar structures and randomly drawn compounds.
Biological target: Induced myeloid leukemia cell differentiation protein Mcl-1 (Homo sapiens) (UniProt Q07820)
Assay: Mcl-1/Noxa binding inhibitors, primary screen, biochemical, TR-FRET, 1536-well (AID 1022);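 note: His-tagged Mcl-1 with rhodamine Noxa BH3 peptide and terbium anti-His antibody; 0% = Mcl-1 plus Noxa peptide wells and 100% = peptide-only wells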
Conditions: TR-FRET Mcl-1/Noxa peptide binding, 2 h; at 21.7 µM; hits give high values

Sequence of Induced myeloid leukemia cell differentiation protein Mcl-1 (Homo sapiens) (Q07820 whole entry, looked up): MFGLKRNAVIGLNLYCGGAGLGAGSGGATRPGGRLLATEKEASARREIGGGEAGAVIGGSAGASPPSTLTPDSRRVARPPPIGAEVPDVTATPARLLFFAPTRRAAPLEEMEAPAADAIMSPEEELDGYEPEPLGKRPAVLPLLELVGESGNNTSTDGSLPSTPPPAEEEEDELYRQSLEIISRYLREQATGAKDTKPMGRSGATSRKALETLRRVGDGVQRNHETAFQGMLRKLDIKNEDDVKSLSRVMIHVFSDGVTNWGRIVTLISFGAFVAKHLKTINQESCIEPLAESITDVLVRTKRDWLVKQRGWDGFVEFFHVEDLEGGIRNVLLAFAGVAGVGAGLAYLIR

SMILES	inhibition
Nc1nnnn1/N=C/c1cc([N+](=O)[O-])ccc1O	-18% (inactive)
OCC1(Cc2ccccc2C(F)(F)F)CCN(Cc2ccncc2)CC1	13.3% (inactive)
O=C(COC(=O)C1CCCCC1)Nc1ccc([N+](=O)[O-])cc1	-0.21% (inactive)
S=C(NCCc1ccccc1)N1CCCCC1	21.5% (inactive)
COc1cc(/C=N/NC(=O)c2cc(C)n(-c3ccc(F)cc3)c2C)cc(OC)c1O	47.1% (inactive)
N#C/C(=C/c1ccc(-c2ccccc2[N+](=O)[O-])o1)C(=O)NCCN1CCCCC1	26.3% (inactive)
Cc1ccc2c(c1)c1ncn(Cc3ccc(F)cc3)c(=O)c1n2C	-20.4% (inactive)
O=c1[nH]c2ccccc2n2c(-c3ccccc3)nnc12	101% (active)
O=C(NCc1ccccn1)c1cc(Br)ccc1Cl	15.5% (inactive)
O=C(NCc1cc(C(F)(F)F)cc(C(F)(F)F)c1)C1CC(c2cccc(F)c2)=NO1 (centres undefined)	-14.9% (inactive)
CC(C)CCN1NC2(CCC(C)CC2)NC1=S (centres undefined)	10.8% (inactive)
COC(=O)c1nc(NC(=O)c2ccc(C(C)(C)C)cc2)n[nH]1	69.2% (active)
CCNc1nc(-c2cc3ccccc3o2)cs1	37.2% (inactive)
C=CC(COCc1ccccc1)N(Cc1ccccc1)S(=O)(=O)c1ccccc1Br (centres undefined)	-9.99% (inactive)
COc1ccc(CCNC(=O)C(Sc2ccccn2)c2ccccc2)cc1OC (centres undefined)	-11.6% (inactive)
COc1ccc(NC(=S)NCCN2CCC(C)CC2)cc1	19.6% (inactive)
Cc1ccc(N=C2NC(=O)/C(=C/C=C/c3ccco3)S2)cc1C	107% (active)
CCOc1ccc2[nH]c(=O)c(C(c3nnnn3CCOC)N3CCOCC3)cc2c1 (centres undefined)	-4.39% (inactive)
COc1ccc2nc(Nc3nc(-c4ccncc4)cs3)sc2c1	43.5% (inactive)
O=C(CC(c1ccccc1)c1cc(Cl)ccc1O)NCCN1CCOCC1 (centres undefined)	-4.69% (inactive)

SMILES	inhibition
Cc1cccc(N(CC(=O)N=Nc2c(O)[nH]c3ccccc23)S(C)(=O)=O)c1C	9.08% (inactive)
Cc1cc(C)c2c3c(sc2n1)C(c1ccccc1)C(C#N)=C(N)O3 (centres undefined)	-16.3% (inactive)
Cc1nnc(N/N=C/c2cccs2)[nH]c1=O	-2.37% (inactive)
S=c1[nH]nc(-c2cc(-c3ccccc3)n[nH]2)n1/N=C/c1c2ccccc2cc2ccccc12	79.6% (active)
Cc1ccc(-c2c[n+](CC(=O)Nc3ccccc3)c3n2CCC3)cc1	-9.73% (inactive)
O=C(Cc1ccccc1)N1N=C(c2ccncc2)CC1(O)C(F)(F)F (centres undefined)	-12.4% (inactive)
O=C(N/N=C/c1ccc([N+](=O)[O-])o1)c1cccc(S(=O)(=O)N2CCOCC2)c1	5.84% (inactive)
COc1ccc(Cl)cc1C(=O)Nc1ccc(N(C)C(C)=O)cc1	15.3% (inactive)
CN(C(=O)Nc1ccc(Cl)cc1)n1cnc2ccccc2c1=O	-0.02% (inactive)
O=C(Nc1ccc(S(=O)(=O)N2CCOCC2)cc1)c1ccc2ncsc2c1	15.9% (inactive)
COc1cc(OC)c(-n2cc(-c3ccc(Cl)cc3)[nH]c2=O)cc1Cl	55.4% (active)
O=C(CNC(=O)COc1ccccc1)NCCc1ccccn1	23.7% (inactive)
O=C(O)c1ccc2c(c1)C(=O)N(NC(=O)c1ccc(O)cc1)C2=O	12.9% (inactive)
COc1cc(C(=O)Nn2c(O)c(C3=c4ccccc4=NC3=O)sc2=S)ccc1O	58.1% (active)
Cc1ccc(S(=O)(=O)Nc2nc3ccccc3s2)cc1[N+](=O)[O-]	9.42% (inactive)
Cc1oc(C(N)=O)cc1COc1ccc(C(N)=O)cc1	7.05% (inactive)
O=C(C1=C(O)C(=O)N(CCOCCO)C1c1ccccn1)c1cccs1 (centres undefined)	11.8% (inactive)
CC(=O)Nc1cccc(/C(C)=N/NC(=O)c2ccccc2Cl)c1	12.1% (inactive)
O=[N+]([O-])c1cc(Cl)cc(/C=N/NC(=S)Nc2cc(S(=O)(=O)N3CCOCC3)ccc2Cl)c1O	100% (active)
CCCCSc1nnc2c(n1)OC=Nc1ccccc1-2	12.5% (inactive)

SMILES	inhibition
NC(=O)[C@H]1CC2(CC(c3cccc(NC(=O)[C@H]4CCC(=O)N4)c3)=NO2)CN1C(=O)c1ccccc1C(=O)c1ccccc1 (some centres undefined)	3.36% (inactive)
O=S(=O)(/C=C/c1ccccc1)NCCc1ccccn1	70% (active)
O=C(CSCC(=O)Nc1cccc([N+](=O)[O-])c1)Nc1ccccc1	-8.73% (inactive)
FC(F)(F)c1ccc(-n2cn[nH]c2=S)cc1	-8.38% (inactive)
c1ccc(CSc2nnc(-c3ccco3)n2Cc2ccccc2)cc1	53% (active)
NC(=O)c1c(Nc2nc3c(F)cccc3s2)sc2c1CCCC2	94.4% (active)
O=S(=O)(c1ccc(Cl)cc1)N1CCCN(c2ccc(C(F)(F)F)cn2)CC1	15.1% (inactive)
COc1ccccc1-n1c(SCC(=O)O)nc2sc3c(c2c1=O)CCC3	12.5% (inactive)
O=C(Cc1cccs1)Nc1nnc(C2CC2)s1	-2.68% (inactive)
C=CCNC(=S)N1CCc2[nH]c3ccccc3c2C1	2.21% (inactive)
COc1cc(/C=C(\C#N)C(=O)Nc2ccc3ccccc3c2)c([N+](=O)[O-])cc1OC	50.2% (inactive)
O=c1cc(CO)oc(C(Nc2cccc(C(F)(F)F)c2)c2ccccn2)c1O (centres undefined)	70% (active)
C=CCN(c1ccccc1C(=O)NCC(=O)OCC)S(=O)(=O)c1ccc(C)cc1	8.19% (inactive)
COc1ccc(C)cc1Nc1nc(-c2c(C)[nH]c3ccccc23)cs1	12.8% (inactive)
CCc1ccc(NC(=O)N[C@H](C(=O)O)C(C)CC)cc1 (some centres undefined)	16.4% (inactive)
COc1ccc2nc(NC(=O)NC3CCCCC3)sc2c1	-0.53% (inactive)
Cn1c2ccccc2c(=O)c2c(=O)n(Cc3ccco3)c(COc3ccccc3)nc21	60% (active)
Cn1nccc1NC(=O)Nc1ccc(OC(F)(F)F)cc1	-2.66% (inactive)
CCNC(=O)CCc1nc(-c2ccc(C)cc2)no1	-1.4% (inactive)

Reference: PubChem BioAssay AID1022 (Emory University Molecular Libraries Screening Center, 2008)
